hgDAF12 agonist = H. glycines DAF-12 receptor agonists, primary screen, cell-based, luminescence, HEK293, GAL4 fusion, UAS-luciferase; Nuclear hormone receptor DAF-12 (Heterodera glycines), GAL4 fusion; HEK293 GAL4-hgDAF12 UAS-luciferase reporter, agonist luminescence; normalized to butyrate control; activation, % at 6.8 µM; hit rate 1.8% among 370,000; AID 687014, 2013;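 active = activation above a cutoff set at the mean of all screened compounds plus 3 SD, cut at about 10% in these data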;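 also: 0% = DMSO wells and 100% = sodium butyrate wells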
APP 5'UTR act = activators of APP 5'UTR luciferase reporter, primary screen, SH-SY5Y cells | activation, % at 2 µM | AID 1276, 2008 | hit rate 1% among 190,000 | SH-SY5Y APP 5'UTR luciferase reporter, luminescence; zero percent = DMSO vehicle wells;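 active = activation above a set limit, based on mean plus 3 SD of controls, cut at about 140% in these data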
hcDAF12 agonist = H. contortus DAF-12 nuclear receptor activators, primary screen, cell-based, luminescence, HEK293, lit1-tk-luc reporter. HEK293 hcDAF-12 lit1-tk-luc reporter; 0% DMSO, 100% Δ7-dafachronic acid. activation, % at 6.8 µM. hit rate 1.4% among 370,000. AID 652067, 2013;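 active = activation above the mean of all tested compounds plus 3 SD, cut at about 5.5% in these data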;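 also: 100% = response to 3 µM Δ7-dafachronic acid high control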
ssDAF-12 act = S. stercoralis DAF-12 nuclear receptor activators, primary screen, cell-based, luminescence, HEK293, GRIP1 co-expression, lit1-tk-luc. activation, % at 6.8 µM. AID 652126, 2013. Nuclear hormone receptor DAF-12 (Strongyloides stercoralis). hit rate 1% among 370,000. HEK293 ssDAF-12/GRIP1 lit1-tk-luc reporter; % of 3 µM dafachronic acid response;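 active = activation above the mean over all tested compounds plus 3 SD, cut at about 0.9% in these data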;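 also: 0% = DMSO-only wells and 100% = 3 µM delta7-dafachronic acid wells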
NF-kB neuron act = activators of NF-kB expression in neurons, primary screen, cell-based, HTS; fold change at 12.5 µM; hit rate 1.6% among 190,000; human neuronal cells, NF-kB reporter expression; hits give high values; in the data active = fold change above about 3.3
LXRb hcDAF ctr = LXR agonists, Gal4 luciferase reporter, confirmation, counter-screen for hcDAF-12 agonist project, cell-based, luminescence, HEK293, H. contortus campaign | shares compounds with hcDAF12 agonist | HEK293 Gal4-LXR tk-luc reporter, 24 h; normalized: DMSO 0%, positive control 100% | activation, % at 6.8 µM | 3,400 tested, under 10 active;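 active = mean percent activation of the reporter above a cutoff set as the average over tested compounds plus their standard deviation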
Target sequence (P55055 whole entry, looked up, the tested form may be a part): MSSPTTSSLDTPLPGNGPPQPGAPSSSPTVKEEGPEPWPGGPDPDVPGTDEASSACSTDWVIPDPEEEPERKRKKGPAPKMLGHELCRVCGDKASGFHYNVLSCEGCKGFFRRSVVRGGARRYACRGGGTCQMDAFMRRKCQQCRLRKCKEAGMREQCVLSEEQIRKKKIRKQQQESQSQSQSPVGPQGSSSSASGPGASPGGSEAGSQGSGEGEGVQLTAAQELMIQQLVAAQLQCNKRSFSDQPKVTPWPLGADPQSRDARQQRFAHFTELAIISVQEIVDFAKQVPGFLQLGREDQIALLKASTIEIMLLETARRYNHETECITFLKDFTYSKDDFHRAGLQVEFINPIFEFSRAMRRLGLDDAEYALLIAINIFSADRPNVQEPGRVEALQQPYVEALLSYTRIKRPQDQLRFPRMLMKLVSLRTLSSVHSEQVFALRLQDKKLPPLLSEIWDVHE
hcDAF12 ag = H. contortus DAF-12 receptor agonists, confirmation, cell-based, luminescence, HEK293, lit1-tk-luc, triplicate | HEK293 hcDAF-12 lit1-tk-luc reporter; % of Δ7-dafachronic acid response | activation, % at 6.8 µM | shares compounds with hcDAF12 agonist | hit rate 61% among 3,400;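 active = mean activation across triplicate tests above the threshold derived from the earlier primary screen, cut at about 5.5% in these data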;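 also: 0% = DMSO only wells and 100% = 3 µM Δ7-dafachronic acid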
An asterisk follows results filed as active. Most compounds without a hit are left out; they make up all but 3.4% or so of the library.

`CNC(=O)c1ccccc1NC(=O)c1c(O)c2c([nH]c1=O)CCCC2` gave hgDAF12 agonist 1.6, APP 5'UTR act -3.4, hcDAF12 agonist 3.0, ssDAF-12 act -0.4 and NF-kB neuron act 0.84.
Screening CC1Cc2ccccc2N1C(=O)c1ccc2nccnc2c1 (centres undefined) returned hgDAF12 agonist -0.6, hcDAF12 agonist 0.4 and ssDAF-12 act -0.8.
Cc1cccc(-c2cc3nc(C)cc(C)n3n2)c1 was read as hgDAF12 agonist 7.6, APP 5'UTR act 142.5*, hcDAF12 agonist 8.6*, ssDAF-12 act 1.6*, NF-kB neuron act 5.93*, LXRb hcDAF ctr 1.4 and hcDAF12 ag 10.7*.
Screening Cc1ccc(NC2=Nc3ccccc3CS2)cc1 returned hgDAF12 agonist 19.0*, APP 5'UTR act 183.8*, hcDAF12 agonist 15.2*, ssDAF-12 act 1.6*, NF-kB neuron act 5.58*, LXRb hcDAF ctr 2.1 and hcDAF12 ag 14.4*.
CNC(=O)c1cc2c(ccc3ccccc32)o1 was read as hgDAF12 agonist 3.9, APP 5'UTR act 27.1, hcDAF12 agonist 7.9*, ssDAF-12 act -1.0, NF-kB neuron act 1.33, LXRb hcDAF ctr 0.2 and hcDAF12 ag 1.1.
`Cc1ccccc1N=Nc1c(O)[nH]c2ccccc12` gave hgDAF12 agonist 10.8*, hcDAF12 agonist 6.6*, ssDAF-12 act 2.2*, LXRb hcDAF ctr 1.0 and hcDAF12 ag 15.9*.
For Cn1c(-c2ccc3ccccc3n2)[n+](C)c2ccccc21 the results were hgDAF12 agonist 2.5, hcDAF12 agonist 10.1*, ssDAF-12 act -1.2, LXRb hcDAF ctr 0.1 and hcDAF12 ag 2.4.
Screening Cc1cc(SCC(=O)c2cccs2)nc2c(C)cccc12 returned hgDAF12 agonist 2.6, APP 5'UTR act 8.7, hcDAF12 agonist 6.8*, ssDAF-12 act -0.7, NF-kB neuron act 1.07, LXRb hcDAF ctr -0.2 and hcDAF12 ag 2.6.
`O=Cc1nccc2ccccc12` gave hgDAF12 agonist -0.3, hcDAF12 agonist 1.1 and ssDAF-12 act 0.3.
For Nc1ccc2c(c1)C(=O)c1ccccc1-2 the results were hgDAF12 agonist 0.0, hcDAF12 agonist -1.1 and ssDAF-12 act -1.3.
Screening CC(C)[C@H]1/C(=C/C2CC2)N2C(=O)C[C@H](c3cccc(C(F)(F)F)c3)N=C2N1Cc1ccc2c(c1)OCO2 returned hgDAF12 agonist -0.9, hcDAF12 agonist -2.1 and ssDAF-12 act -1.1.
`CCCCCCC/C=C(\C)[C@@H](O)[C@@H](C)C(=O)N1CCC[C@@H]1C(=O)O[C@H](C(=O)O[C@@H](C)C(=O)O)[C@@H](C)CC` gave hgDAF12 agonist -0.2, hcDAF12 agonist 0.5 and ssDAF-12 act -1.3.
Screening CC(OC(=O)c1ccccc1C(=O)N(C)c1ccccc1)C(=O)Nc1ccc(C(N)=O)cc1 (centres undefined) returned hgDAF12 agonist 0.0, hcDAF12 agonist -0.4 and ssDAF-12 act -1.4.
For Cc1ccc(Cc2c(-c3ccc(C)cc3)nc3ccc(Cl)cn23)cc1 the results were hgDAF12 agonist 7.4, hcDAF12 agonist 2.1 and ssDAF-12 act -0.2.
Screening CCCCOCCCNC(=O)C[C@H]1C[C@@]2(C(=O)OC)C(=C[C@H](C(C)(C)C)O[C@@H]2C)N(Cc2cccc3ccccc23)C1=O returned hgDAF12 agonist -1.5, hcDAF12 agonist -2.1 and ssDAF-12 act -1.8.
CCOc1ccc(NC(=O)CSc2nnc(-c3n[nH]c4c3CCC4)n2N)cc1 was read as hgDAF12 agonist 4.0, hcDAF12 agonist -1.4 and ssDAF-12 act -1.0.
`CCOC(=O)N1CCN(C(=O)C[C@H]2C[C@@]3(C(=O)OC)C(=C[C@H](C4CCCC4)O[C@@H]3C)N(Cc3ccco3)C2=O)CC1` gave hgDAF12 agonist -1.6, hcDAF12 agonist -3.5 and ssDAF-12 act -1.3.
`O=c1cc(-c2cccc(F)c2)[nH]c2ccccc12` gave hgDAF12 agonist -2.9, APP 5'UTR act -93.8, hcDAF12 agonist 2.4, ssDAF-12 act 0.3 and NF-kB neuron act 2.67.
Screening c1ccc2c(Cn3ccnc3)c[nH]c2c1 returned hgDAF12 agonist 3.1, APP 5'UTR act -8.3, hcDAF12 agonist 8.0*, ssDAF-12 act 0.0, NF-kB neuron act 1.1, LXRb hcDAF ctr -0.3 and hcDAF12 ag 2.0.
Screening COC(=O)c1ccc2nc(NC(=O)COC(=O)CSc3nc(C)cc(C)n3)sc2c1 returned hgDAF12 agonist 5.4, APP 5'UTR act -6.8, hcDAF12 agonist 10.7*, ssDAF-12 act 0.4, NF-kB neuron act 1.68, LXRb hcDAF ctr 0.3 and hcDAF12 ag 5.9*.
Screening CN(C)c1ccc(-c2cc3ccccc3c(=O)o2)cc1 returned hgDAF12 agonist 19.9*, hcDAF12 agonist 9.5*, ssDAF-12 act 1.7*, LXRb hcDAF ctr 2.1 and hcDAF12 ag 16.2*.
Cc1nn(-c2ccccc2)c2sc(C(=O)NC3CCCc4ccccc43)cc12 (centres undefined) was read as hgDAF12 agonist -2.0, hcDAF12 agonist -0.3 and ssDAF-12 act -0.9.
Screening Cc1cccc(-n2ncc3c(NCCCO)ncnc32)c1 returned hgDAF12 agonist 12.2*, APP 5'UTR act 135.4*, hcDAF12 agonist 6.6*, ssDAF-12 act 0.1, NF-kB neuron act 3.29, LXRb hcDAF ctr 0.7 and hcDAF12 ag 3.5.
`CCOC(=O)C1CCN(C(=O)C(C)(C)NC(=O)Nc2ccc(OC)c(Cl)c2)CC1` gave hgDAF12 agonist -1.6, hcDAF12 agonist -0.1 and ssDAF-12 act -0.8.
Screening Cn1c(=N)n(CC(=O)c2ccc(Br)cc2)c2ccccc21 returned hgDAF12 agonist 16.6*, hcDAF12 agonist 22.9*, ssDAF-12 act 4.4*, LXRb hcDAF ctr 2.6 and hcDAF12 ag 28.6*.
`Cc1cc(C)cc(-c2c(C(=O)c3ccccc3)[nH]c(N)c2C(=O)NCCc2c[nH]c3ccccc23)c1` gave hgDAF12 agonist 1.1, hcDAF12 agonist -1.9 and ssDAF-12 act -1.4.
`C=CCN1[C@@H](CC(C)C)COc2cccc(N3CCCC3)c2S1(=O)=O` gave hgDAF12 agonist -2.0, hcDAF12 agonist -2.9 and ssDAF-12 act -0.9.
Screening Cc1c(C(=O)Nc2cccnc2Cl)oc2ccccc12 returned hgDAF12 agonist 8.9, hcDAF12 agonist 6.7*, ssDAF-12 act 0.6, LXRb hcDAF ctr 1.3 and hcDAF12 ag 6.8*.

Screens deposited in PubChem by several laboratories.
